Test results: the supplement of paper PMC4466140

What was measured:
Test in all cases: SPOT peptide array binding signal intensity (averaged, normalized) (arbitrary units (background-subtracted, floor 0; scale differs between SH3 domains)); higher = stronger binding of the SH3 domain to the peptide
AgAbp1 = target: AgAbp1
In short: (§1)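 Spot intensities were captured after detection with anti-GST antibody, an HRP-linked anti-mouse secondary and luminol, and quantified with Genespotter. The probes were GST-fused SH3 domains from four yeast species, produced in E. coli BL21(DE3), purified on glutathione Sepharose and incubated at 10 μg/ml overnight at 4°C on cellulose-bound synthetic 15-mer peptides with cysteines replaced by serines. Binding signal is the normalized, background-subtracted spot intensity averaged over replicates, and its arbitrary units differ between domains.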

AgBbc1 = target: AgBbc1
In short: as §1

AgBem1-D1 = target: AgBem1-D1
In short: as §1

AgBzz1-D1 = target: AgBzz1-D1
In short: as §1

AgBzz1-D2 = target: AgBzz1-D2
In short: as §1

AgCyk3 = target: AgCyk3
In short: as §1

AgFus1 = target: AgFus1
In short: as §1

AgHof1 = target: AgHof1
In short: as §1

AgHse1 = target: AgHse1
In short: as §1

AgLsb1 = target: AgLsb1
In short: as §1

AgLsb4 = target: AgLsb4
In short: as §1

AgMyo5 = target: AgMyo5
In short: as §1

AgNbp2 = target: AgNbp2
In short: as §1

AgRvs167 = target: AgRvs167
In short: as §1

AgSho1 = target: AgSho1
In short: as §1

AgSla1-D1-D2 = target: AgSla1-D1-D2
In short: as §1

AgSla1-D3 = target: AgSla1-D3
In short: as §1

CaAbp1-D1 = target: CaAbp1-D1
In short: as §1

CaAbp1-D2 = target: CaAbp1-D2
In short: as §1

CaBbc1 = target: CaBbc1
In short: as §1

CaBem1-D1 = target: CaBem1-D1
In short: as §1

CaBzz1-D1 = target: CaBzz1-D1
In short: as §1

CaBzz1-D2 = target: CaBzz1-D2
In short: as §1

CaCyk3 = target: CaCyk3
In short: as §1

CaFus1 = target: CaFus1
In short: as §1

CaHof1 = target: CaHof1
In short: as §1

CaHse1 = target: CaHse1
In short: as §1

CaLsb1 = target: CaLsb1
In short: as §1

CaLsb4 = target: CaLsb4
In short: as §1

CaMyo5 = target: CaMyo5
In short: as §1

CaNbp2 = target: CaNbp2
In short: as §1

CaRvs167 = target: CaRvs167
In short: as §1

CaRvs167-3 = target: CaRvs167-3
In short: as §1

CaSho1 = target: CaSho1
In short: as §1

CaSla1-D1-D2 = target: CaSla1-D1-D2
In short: as §1

CaSla1-D3 = target: CaSla1-D3
In short: as §1

ScAbp1 = target: ScAbp1
In short: as §1

ScBbc1 = target: ScBbc1
In short: as §1

ScBem1-D1 = target: ScBem1-D1
In short: as §1

ScBzz1-D1 = target: ScBzz1-D1
In short: as §1

ScBzz1-D2 = target: ScBzz1-D2
In short: as §1

ScCyk3 = target: ScCyk3
In short: as §1

ScFus1 = target: ScFus1
In short: as §1

ScHof1 = target: ScHof1
In short: as §1

ScHse1 = target: ScHse1
In short: as §1

ScLsb1 = target: ScLsb1
In short: as §1

ScLsb2 = target: ScLsb2
In short: as §1

ScLsb3 = target: ScLsb3
In short: as §1

ScLsb4 = target: ScLsb4
In short: as §1

ScMyo3 = target: ScMyo3
In short: as §1

ScMyo5 = target: ScMyo5
In short: as §1

ScNbp2 = target: ScNbp2
In short: as §1

ScPex13 = target: ScPex13
In short: as §1

ScRvs167 = target: ScRvs167
In short: as §1

ScSho1 = target: ScSho1
In short: as §1

ScSla1-D1-D2 = target: ScSla1-D1-D2
In short: as §1

ScSla1-D3 = target: ScSla1-D3
In short: as §1

SpAbp1-D1 = target: SpAbp1-D1
In short: as §1

SpBbc1 = target: SpBbc1
In short: as §1

SpBzz1-D1 = target: SpBzz1-D1
In short: as §1

SpBzz1-D2 = target: SpBzz1-D2
In short: as §1

SpCyk3 = target: SpCyk3
In short: as §1

SpHof1 = target: SpHof1
In short: as §1

SpHof1-2 = target: SpHof1-2
In short: as §1

SpHof1-3 = target: SpHof1-3
In short: as §1

SpHse1 = target: SpHse1
In short: as §1

SpLsb1 = target: SpLsb1
In short: as §1

SpLsb4 = target: SpLsb4
In short: as §1

SpMyo1 = target: SpMyo1
In short: as §1

SpNbp2 = target: SpNbp2
In short: as §1

SpPex13 = target: SpPex13
In short: as §1

SpRvs167 = target: SpRvs167
In short: as §1

SpSla1-D1-D2 = target: SpSla1-D1-D2
In short: as §1

SpSla1-D3 = target: SpSla1-D3
In short: as §1

B1: unnamed (peptide)
chain: PSPSSSPPPIPKTAN
SPOT peptide array binding signal intensity (AgAbp1): 6.5 | SPOT peptide array binding signal intensity (AgBbc1): 2.5 | SPOT peptide array binding signal intensity (AgBem1-D1): 5 | SPOT peptide array binding signal intensity (AgBzz1-D1): 2 | SPOT peptide array binding signal intensity (AgBzz1-D2): 22.5 | SPOT peptide array binding signal intensity (AgCyk3): 1 | SPOT peptide array binding signal intensity (AgFus1): 0.5 | SPOT peptide array binding signal intensity (AgHof1): ≤ 0 | SPOT peptide array binding signal intensity (AgHse1): 27 | SPOT peptide array binding signal intensity (AgLsb1): 1 | SPOT peptide array binding signal intensity (AgLsb4): ≤ 0 | SPOT peptide array binding signal intensity (AgMyo5): 1760 | SPOT peptide array binding signal intensity (AgNbp2): ≤ 0 | SPOT peptide array binding signal intensity (AgRvs167): 2.33 | SPOT peptide array binding signal intensity (AgSho1): 2.5 | SPOT peptide array binding signal intensity (AgSla1-D1-D2): 2.5 | SPOT peptide array binding signal intensity (AgSla1-D3): ≤ 0 | SPOT peptide array binding signal intensity (CaAbp1-D1): ≤ 0 | SPOT peptide array binding signal intensity (CaAbp1-D2): 9 | SPOT peptide array binding signal intensity (CaBbc1): 1 | SPOT peptide array binding signal intensity (CaBem1-D1): ≤ 0 | SPOT peptide array binding signal intensity (CaBzz1-D1): 112 | SPOT peptide array binding signal intensity (CaBzz1-D2): 15 | SPOT peptide array binding signal intensity (CaCyk3): 1 | SPOT peptide array binding signal intensity (CaFus1): 31.5 | SPOT peptide array binding signal intensity (CaHof1): ≤ 0 | SPOT peptide array binding signal intensity (CaHse1): ≤ 0 | SPOT peptide array binding signal intensity (CaLsb1): ≤ 0 | SPOT peptide array binding signal intensity (CaLsb4): 4.5 | SPOT peptide array binding signal intensity (CaMyo5): 386 | SPOT peptide array binding signal intensity (CaNbp2): 15.5 | SPOT peptide array binding signal intensity (CaRvs167): ≤ 0 | SPOT peptide array binding signal intensity (CaRvs167-3): 3 | SPOT peptide array binding signal intensity (CaSho1): 5 | SPOT peptide array binding signal intensity (CaSla1-D1-D2): 8.5 | SPOT peptide array binding signal intensity (CaSla1-D3): ≤ 0 | SPOT peptide array binding signal intensity (ScAbp1): 9 | SPOT peptide array binding signal intensity (ScBbc1): ≤ 0 | SPOT peptide array binding signal intensity (ScBem1-D1): ≤ 0 | SPOT peptide array binding signal intensity (ScBzz1-D1): 4 | SPOT peptide array binding signal intensity (ScBzz1-D2): 20 | SPOT peptide array binding signal intensity (ScCyk3): ≤ 0 | SPOT peptide array binding signal intensity (ScFus1): ≤ 0 | SPOT peptide array binding signal intensity (ScHof1): ≤ 0 | SPOT peptide array binding signal intensity (ScHse1): 50 | SPOT peptide array binding signal intensity (ScLsb1): 1 | SPOT peptide array binding signal intensity (ScLsb2): ≤ 0 | SPOT peptide array binding signal intensity (ScLsb3): 24.5 | SPOT peptide array binding signal intensity (ScLsb4): ≤ 0 | SPOT peptide array binding signal intensity (ScMyo3): 2350 | SPOT peptide array binding signal intensity (ScMyo5): 1200 | SPOT peptide array binding signal intensity (ScNbp2): 6.5 | SPOT peptide array binding signal intensity (ScPex13): ≤ 0 | SPOT peptide array binding signal intensity (ScRvs167): 2 | SPOT peptide array binding signal intensity (ScSho1): ≤ 0 | SPOT peptide array binding signal intensity (ScSla1-D1-D2): ≤ 0 | SPOT peptide array binding signal intensity (ScSla1-D3): 22.8 | SPOT peptide array binding signal intensity (SpAbp1-D1): 8 | SPOT peptide array binding signal intensity (SpBbc1): 5 | SPOT peptide array binding signal intensity (SpBzz1-D1): 182 | SPOT peptide array binding signal intensity (SpBzz1-D2): 0.5 | SPOT peptide array binding signal intensity (SpCyk3): 1 | SPOT peptide array binding signal intensity (SpHof1): ≤ 0 | SPOT peptide array binding signal intensity (SpHof1-2): ≤ 0 | SPOT peptide array binding signal intensity (SpHof1-3): 0.5 | SPOT peptide array binding signal intensity (SpHse1): 2.5 | SPOT peptide array binding signal intensity (SpLsb1): 1.5 | SPOT peptide array binding signal intensity (SpLsb4): ≤ 0 | SPOT peptide array binding signal intensity (SpMyo1): 1570 | SPOT peptide array binding signal intensity (SpNbp2): 3 | SPOT peptide array binding signal intensity (SpPex13): ≤ 0 | SPOT peptide array binding signal intensity (SpRvs167): 1.17 | SPOT peptide array binding signal intensity (SpSla1-D1-D2): 2 | SPOT peptide array binding signal intensity (SpSla1-D3): 3

B2: unnamed (peptide)
chain: PPPPPPPPPPLPQSL
SPOT peptide array binding signal intensity (CaNbp2): 67.5 | SPOT peptide array binding signal intensity (CaRvs167): ≤ 0 | SPOT peptide array binding signal intensity (CaRvs167-3): ≤ 0 | SPOT peptide array binding signal intensity (CaSho1): 4 | SPOT peptide array binding signal intensity (CaSla1-D1-D2): ≤ 0 | SPOT peptide array binding signal intensity (CaSla1-D3): ≤ 0 | SPOT peptide array binding signal intensity (ScAbp1): 1 | SPOT peptide array binding signal intensity (ScBbc1): ≤ 0 | SPOT peptide array binding signal intensity (ScBem1-D1): ≤ 0 | SPOT peptide array binding signal intensity (ScBzz1-D1): 4 | SPOT peptide array binding signal intensity (ScBzz1-D2): 2 | SPOT peptide array binding signal intensity (ScCyk3): ≤ 0 | SPOT peptide array binding signal intensity (ScFus1): ≤ 0 | SPOT peptide array binding signal intensity (ScHof1): 92.8 | SPOT peptide array binding signal intensity (ScHse1): 19 | SPOT peptide array binding signal intensity (ScLsb1): ≤ 0 | SPOT peptide array binding signal intensity (ScLsb2): ≤ 0 | SPOT peptide array binding signal intensity (ScLsb3): 49 | SPOT peptide array binding signal intensity (ScLsb4): ≤ 0 | SPOT peptide array binding signal intensity (ScMyo3): 1500 | SPOT peptide array binding signal intensity (ScMyo5): 677 | SPOT peptide array binding signal intensity (ScNbp2): ≤ 0 | SPOT peptide array binding signal intensity (ScPex13): 526 | SPOT peptide array binding signal intensity (ScRvs167): ≤ 0 | SPOT peptide array binding signal intensity (ScSho1): 28.5 | SPOT peptide array binding signal intensity (ScSla1-D1-D2): 3.5 | SPOT peptide array binding signal intensity (ScSla1-D3): ≤ 0 | SPOT peptide array binding signal intensity (SpAbp1-D1): 4 | SPOT peptide array binding signal intensity (SpBbc1): 1 | SPOT peptide array binding signal intensity (SpBzz1-D1): 4430 | SPOT peptide array binding signal intensity (SpBzz1-D2): 41 | SPOT peptide array binding signal intensity (SpCyk3): ≤ 0 | SPOT peptide array binding signal intensity (SpHof1): ≤ 0 | SPOT peptide array binding signal intensity (SpHof1-2): 4 | SPOT peptide array binding signal intensity (SpHof1-3): ≤ 0 | SPOT peptide array binding signal intensity (SpHse1): 13.5 | SPOT peptide array binding signal intensity (SpLsb1): 0.5 | SPOT peptide array binding signal intensity (SpLsb4): 23 | SPOT peptide array binding signal intensity (SpMyo1): 1510 | SPOT peptide array binding signal intensity (SpNbp2): 17 | SPOT peptide array binding signal intensity (SpPex13): ≤ 0 | SPOT peptide array binding signal intensity (SpRvs167): 72.5 | SPOT peptide array binding signal intensity (SpSla1-D1-D2): ≤ 0 | SPOT peptide array binding signal intensity (SpSla1-D3): ≤ 0
